Peg3 prom inh = reduces Peg3 promoter-driven luciferase expression in HeLa; HeLa PEG-Prom luciferase reporter, luminescence, overnight; inhibition, % at 20 µM; 1.7% of 360,000 active; AID 588405;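 active = inhibition of at least 50% at 20 µM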
LMP1 NFkB inh = inhibitors of Epstein-Barr LMP1-induced NF-kappaB reporter | LMP1-induced NF-kappaB luciferase reporter cells, luminescence | inhibition, % at 12.5 µM | 0.69% of 350,000 active | AID 504558; in the data active = inhibition above about 41%;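 also: 0% = neutral control wells and 100% = reference inhibitor control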
TROY NFkB inh = blocks TROY-dependent signaling in reporter cells | AID 1347056 | 0.98% of 360,000 active | Q293 LMP1-TROYcd NF-kB luciferase reporter, 4 h | inhibition, % at 10 µM;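 active = compounds whose plate-normalised and pattern-corrected inhibition of the luciferase reporter signal at the single screening dose is 50% or more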
MITF TRPM1 inh = reduces MITF-dependent TRPM1 promoter luciferase signal | SK-MEL-5 TRPM1 promoter luciferase, 24 h | inhibition, % at 12.5 µM | 0.83% of 330,000 active | AID 488899;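 active = mean inhibition across replicates of 60% or more, whatever share of single replicates reaches that level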
TWEAK-Fn14 inh = inhibitors of TWEAK-Fn14 interaction signaling; 2% of 360,000 active; inhibition, % at 10 µM; TWEAK-stimulated Fn14 reporter cells, luciferase luminescence, 8 h; in the data active = inhibition above about 50%
Shn3 3UTR inh = reduces Shn3 3'UTR luciferase signal in osteoblasts | inhibition, % at 12.5 µM | AID 588674 | 0.52% of 360,000 active | Clone20 osteoblast Shn3 3'UTR firefly luciferase, 24 h;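 active = mean inhibition of at least 75% with every replicate also reaching 75%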;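 also: 0% = median of neutral control wells and 100% = pilot-screen positive control compound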
* = called active by the depositor. An excerpt weighted towards active compounds, which were near 4.1% of everything screened.

What do the screens show for `Clc1ccccc1/C=N/Nc1cc(N2CCOCC2)ncn1`?
Peg3 prom inh: -117.6; LMP1 NFkB inh: -25.1; TROY NFkB inh: -31.0; MITF TRPM1 inh: -59.3; TWEAK-Fn14 inh: -6.7; Shn3 3UTR inh: -117.4

Results for COc1cc(NC(=O)c2ccccc2Cl)c(OC)cc1NC(=O)CN1CCCCC1 ?
Peg3 prom inh: 6.2; LMP1 NFkB inh: -2.9; TROY NFkB inh: -29.2; MITF TRPM1 inh: -14.6; TWEAK-Fn14 inh: 2.3; Shn3 3UTR inh: 11.2

What do the screens show for `Cc1ccc2nc(SCC(=O)c3c(C)[nH]c4ccccc34)[nH]c2c1`?
Peg3 prom inh: -51.4; LMP1 NFkB inh: 1.2; TROY NFkB inh: 4.1; MITF TRPM1 inh: -7.8; TWEAK-Fn14 inh: -9.6; Shn3 3UTR inh: -30.9

What do the screens show for `O=C(N/N=C1\C2CN3CCN(C2)CC1(c1ccccc1)C3)Nc1ccccc1`?
Peg3 prom inh: 5.5; LMP1 NFkB inh: 1.8; TROY NFkB inh: -1.8; MITF TRPM1 inh: 6.6; TWEAK-Fn14 inh: 7.4; Shn3 3UTR inh: -2.6

What do the screens show for `Clc1ccc(/C=C/c2nc3ccccc3[nH]2)c(Cl)c1`?
Peg3 prom inh: -82.7; LMP1 NFkB inh: 9.8; TROY NFkB inh: 48.0; MITF TRPM1 inh: 4.6; TWEAK-Fn14 inh: 63.7*; Shn3 3UTR inh: -28.2

How did CC(C)CN(C(=O)COC(=O)c1cccnc1Cl)c1c(N)n(Cc2ccccc2)c(=O)[nH]c1=O do in these assays?
Peg3 prom inh: 12.3; LMP1 NFkB inh: -23.9; TROY NFkB inh: -4.3; MITF TRPM1 inh: -5.6; TWEAK-Fn14 inh: -18.9; Shn3 3UTR inh: 3.9

What do the screens show for `CNC(=O)NC(=O)C(C)OC(=O)CCCc1nc2ccccc2s1` (centres undefined)?
Peg3 prom inh: 3.6; LMP1 NFkB inh: 0.4; TROY NFkB inh: -39.0; MITF TRPM1 inh: 3.4; TWEAK-Fn14 inh: 0.5; Shn3 3UTR inh: 8.2

How did N#C/C(=C\c1ccco1)C(=O)NCc1ccccc1 do in these assays?
Peg3 prom inh: -19.2; LMP1 NFkB inh: -2.4; TROY NFkB inh: 8.1; MITF TRPM1 inh: -2.3; TWEAK-Fn14 inh: 9.9; Shn3 3UTR inh: 18.5

Results for O=C(OCn1ncc(Cl)c(Cl)c1=O)c1cccc(C(F)(F)F)c1 ?
Peg3 prom inh: 103.9*; LMP1 NFkB inh: 0.1; TROY NFkB inh: 28.1; MITF TRPM1 inh: 93.6*; TWEAK-Fn14 inh: 97.8*; Shn3 3UTR inh: 96.8*

How did CCC(=O)N1CCc2cc(S(=O)(=O)CCC(=O)NCc3ccco3)ccc21 do in these assays?
Peg3 prom inh: -33.7; LMP1 NFkB inh: 1.8; TROY NFkB inh: 9.9; MITF TRPM1 inh: 3.3; TWEAK-Fn14 inh: 100.6*; Shn3 3UTR inh: 0.3

How did Cc1sc2ncnc(N3CCC(C(=O)Nc4ccc(C#N)cc4)CC3)c2c1C do in these assays?
Peg3 prom inh: -5.3; LMP1 NFkB inh: -0.7; TROY NFkB inh: 3.1; MITF TRPM1 inh: -7.5; TWEAK-Fn14 inh: -24.6; Shn3 3UTR inh: 15.1

Results for O=S(=O)(c1ccc(Br)cc1)c1cnc2ccccc2n1 ?
Peg3 prom inh: 32.6; LMP1 NFkB inh: 1.4; TROY NFkB inh: 28.1; MITF TRPM1 inh: 8.5; TWEAK-Fn14 inh: 54.6*; Shn3 3UTR inh: 0.5

Results for Cn1c(C(=O)OC(C(=O)NC2CCCCC2)c2ccncc2)cc2sccc21 (centres undefined) ?
Peg3 prom inh: 29.1; LMP1 NFkB inh: -1.2; TROY NFkB inh: 10.7; MITF TRPM1 inh: 8.8; TWEAK-Fn14 inh: -12.4; Shn3 3UTR inh: 8.2

How did O=C1CCC(C(=O)OCC(=O)N2N=C3/C(=C\c4ccccc4)CCCC3C2c2ccccc2)N1 (centres undefined) do in these assays?
Peg3 prom inh: 6.2; LMP1 NFkB inh: 2.6; TROY NFkB inh: 1.0; MITF TRPM1 inh: 6.8; TWEAK-Fn14 inh: 14.1; Shn3 3UTR inh: 39.9

What do the screens show for `CCOC(=O)N1CCN(C(=O)/C(=C/c2ccc(N(C)C)cc2)NC(=O)c2ccccc2)CC1`?
Peg3 prom inh: 10.6; LMP1 NFkB inh: -18.7; TROY NFkB inh: -5.6; MITF TRPM1 inh: 4.7; TWEAK-Fn14 inh: -0.3; Shn3 3UTR inh: -13.5

What do the screens show for `CCNC(=O)CC1C(=O)N(CC)C(=S)N1NC(=O)c1ccc(Cl)cc1` (centres undefined)?
Peg3 prom inh: -29.0; LMP1 NFkB inh: -17.6; TROY NFkB inh: 5.3; MITF TRPM1 inh: 5.5; TWEAK-Fn14 inh: -17.8; Shn3 3UTR inh: 16.0

How did COc1ccc(OC)c(CCNC(=O)c2ccc(CS(=O)Cc3ccc(Cl)cc3)o2)c1 (centres undefined) do in these assays?
Peg3 prom inh: 27.5; LMP1 NFkB inh: -14.7; TROY NFkB inh: 3.3; MITF TRPM1 inh: 4.7; TWEAK-Fn14 inh: -1.4; Shn3 3UTR inh: 7.6

Results for CC(C)C(C)NC(=O)COc1ccc(-c2ccccc2)cc1 (centres undefined) ?
Peg3 prom inh: -31.7; LMP1 NFkB inh: 10.5; TROY NFkB inh: -33.6; MITF TRPM1 inh: -8.5; TWEAK-Fn14 inh: -17.7; Shn3 3UTR inh: 13.8

What do the screens show for `COCCN(CCOC)S(=O)(=O)c1ccc(C(=O)Nc2nnc(C3CC3)o2)cc1`?
Peg3 prom inh: 0.5; LMP1 NFkB inh: -2.9; TROY NFkB inh: -9.9; MITF TRPM1 inh: 3.5; TWEAK-Fn14 inh: 66.7*; Shn3 3UTR inh: 8.2

Results for Cn1nccc1C(=O)Nc1ccc2c(c1)OCCO2 ?
Peg3 prom inh: -103.4; LMP1 NFkB inh: -3.8; TROY NFkB inh: 55.7*; MITF TRPM1 inh: 3.7; TWEAK-Fn14 inh: 74.4*; Shn3 3UTR inh: 7.3

Results for CCOC(=O)c1ccc(N2C(=O)c3n[nH]c(-c4ccco4)c3C2c2ccc([N+](=O)[O-])cc2)cc1 (centres undefined) ?
Peg3 prom inh: 60.0*; LMP1 NFkB inh: 3.6; TROY NFkB inh: -17.5; MITF TRPM1 inh: 20.2; TWEAK-Fn14 inh: 47.3; Shn3 3UTR inh: 22.6

Results for COc1ccc(NC(=O)CCS(=O)(=O)c2ccc3c(c2)CCN3C(C)=O)cc1 ?
Peg3 prom inh: 2.1; LMP1 NFkB inh: 58.5*; TROY NFkB inh: -2.2; MITF TRPM1 inh: 7.6; TWEAK-Fn14 inh: -13.5; Shn3 3UTR inh: 4.1

Results for Cc1oc(-c2ccc(Cl)cc2)nc1CN1CCC(C(=O)NCCCN2CCOCC2)CC1 ?
Peg3 prom inh: -7.2; LMP1 NFkB inh: -12.2; TROY NFkB inh: -2.3; MITF TRPM1 inh: 3.8; TWEAK-Fn14 inh: 22.3; Shn3 3UTR inh: 0.4

How did CCOc1ccc(/C=N/Nc2cc(N3CCOCC3)ncn2)c(O)c1 do in these assays?
Peg3 prom inh: 34.4; LMP1 NFkB inh: 56.3*; TROY NFkB inh: 0.1; TWEAK-Fn14 inh: -11.2; Shn3 3UTR inh: 92.5*

What do the screens show for `O=C(N(c1ccccn1)c1ccccn1)C12CC3CC(CC(Cl)(C3)C1)C2`?
Peg3 prom inh: 12.0; LMP1 NFkB inh: 0.4; TROY NFkB inh: 4.5; MITF TRPM1 inh: -1.1; TWEAK-Fn14 inh: -1.0; Shn3 3UTR inh: 5.1

How did O=C(CSc1c2c(nc3ccc(Cl)cc13)CCCC2)N1CCN(C(=O)c2ccco2)CC1 do in these assays?
Peg3 prom inh: 25.5; LMP1 NFkB inh: 3.5; TROY NFkB inh: -6.7; MITF TRPM1 inh: 58.7; TWEAK-Fn14 inh: 12.1; Shn3 3UTR inh: 92.8*

What do the screens show for `CC(=O)Nc1ccc(Nc2nc(C)c([N+](=O)[O-])c(N(C)c3ccccc3)n2)cc1`?
Peg3 prom inh: 29.4; LMP1 NFkB inh: 2.1; TROY NFkB inh: 42.6; MITF TRPM1 inh: 5.8; TWEAK-Fn14 inh: -0.7; Shn3 3UTR inh: 45.2

How did C=CC[C@@H](CC(=O)N(CCO)Cc1ccccc1)C(=O)N[C@H](COC(=O)[C@@H](CC=C)Cc1ccc(F)cc1)Cc1c[nH]c2ccccc12 do in these assays?
Peg3 prom inh: 55.0*; LMP1 NFkB inh: -4.5; TROY NFkB inh: 35.6; MITF TRPM1 inh: -3.5; TWEAK-Fn14 inh: 50.8*; Shn3 3UTR inh: 7.0

Source: PubChem
